PubChem BioAssay (EPA / NIEHS)
“And” between values parts separate entries of the source, which are not always exact repeats. Identical values can stand only once. Records with an inconclusive call do not appear. Where a structure was tested more than once in an assay, its records may differ in their call. The source made the active and inactive calls. How the source made its calls, unless noted: active means hit-call score of the fitted dose curve at least 0.9, where 1 is the maximum; inconclusive means response in the unintended direction; inactive means score below 0.9.

What was measured:
[1] = TOX21_p53_BLA_p2_viability: Viability Assessment in the Tox21 HCT-116 p53 Agonism Beta-lactamase Assay, Phase 2 (AID 2283591);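 further: compound exposure lasted 16 h at 37 °C; actives lower the ATP signal meaning cytotoxicity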
Procedure, shortened: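 Cytotoxicity readout: CellTiter-Glo ATP luminescence, 30 min at room temperature, after the beta-lactamase read. Cells were HCT116 exposed 16 h at 37C to compounds pin-transferred at 217-fold dilution from DMSO stocks.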

[2] = biological target: Cellular tumor antigen p53 (Homo sapiens) (UniProt P04637); test: TOX21_p53_BLA_p5_ratio: Tox21 HCT-116 p53 Agonism Beta-lactamase Assay, Ratio, Phase 5 (AID 2283599)
Procedure, shortened: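 Beta-lactamase reporter ratio (blue 460 nm over green 530 nm, 405 nm excitation) after 2 h CCF4-AM loading, in HCT-116 cells exposed 16 h at 37 C to compounds pinned at 217-fold dilution. Increases relative to DMSO baseline scored.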

[3] = TOX21_p53_BLA_p5_viability: Viability Assessment in the Tox21 HCT-116 p53 Agonism Beta-lactamase Assay, Phase 5 (AID 2283600)
Procedure, shortened: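 Viability came from CellTiter-Glo ATP luminescence, read after 30 min at room temperature. Before this, HCT-116 p53-bla cells (4000/well) had 16 hours of compound exposure at 37C, with DMSO stocks diluted 217-fold on transfer.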

[4] = TOX21_p53_BLA_p4_viability: Viability Assessment in the Tox21 HCT-116 p53 Agonism Beta-lactamase Assay, Phase 4 (AID 2283597);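 further: hits lower the luminescence signal meaning cytotoxicity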
Procedure, shortened: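 Cytotoxicity as reduced cellular ATP (CellTiter-Glo luminescence, 30 min room temperature), measured in the same wells following the CCF4 FRET p53 reading. Human HCT-116 cells received compounds in DMSO (217-fold dilution) for 16 h.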

[5] = biological target: Cellular tumor antigen p53 (Homo sapiens) (UniProt P04637); test: TOX21_p53_BLA_p4_ratio: Tox21 HCT-116 p53 Agonism Beta-lactamase Assay, Ratio, Phase 4 (AID 2283601)
Procedure, shortened: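 Signal is the blue/green (460nm/530nm) ratio of cleaved versus uncleaved CCF4-AM substrate, read after 2 h substrate loading. Cells were HCT116 carrying the p53-responsive beta-lactamase reporter, dosed 16 h at 37C, 5% CO2; CellTiter-Glo measured in parallel.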

[6] = CCTE_Harrill_HTTr_Viability_MCF7: CCTE's 6-hour Cell Viability Assessment for the High-Throughput Transcriptomics (HTTr) Platform, in MCF-7 cells cultured in DMEM + 10% fetal bovine serum, Harrill Lab (AID 2284010; active means hit-call score of the fitted dose curve at least 0.9, where 1 is the maximum; inactive means score below 0.9)
Procedure, shortened: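 Read-out is propidium iodide gain of signal by high-content imaging, reflecting membrane integrity loss. Measurements are taken 6 h after dosing, eight concentrations per chemical, with DMSO serving as baseline for bidirectional curve fitting.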

[7] = CCTE_Harrill_HTTr_Apoptosis_MCF7: CCTE's 6-hour Apoptosis Assessment for the High-Throughput Transcriptomics (HTTr) Platform, in MCF-7 cells cultured in DMEM + 10% fetal bovine serum, Harrill Lab (AID 2284011; active means hit-call score of the fitted dose curve at least 0.9, where 1 is the maximum; inactive means score below 0.9)
Procedure, shortened: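 High-content imaging of CellEvent Caspase 3/7 Green signal follows a six-hour exposure, with eight concentrations per chemical. MCF-7 cells grown in DMEM plus 10% fetal bovine serum; activity fitted in both directions against DMSO.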

[8] = CCTE_Harrill_HTTr_CellCount_MCF7: CCTE's Cell Proliferation Assessment for the High-Throughput Transcriptomics (HTTr) Platform, Harrill Lab (AID 2284012);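 further: cells exposed to compound for six hours; intended direction is loss of nuclei count meaning fewer cells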
Procedure, shortened: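 Cell count served as viability reporter: loss of Hoechst-stained nuclei, counted by high content imaging, marks decreased growth or survival. Exposure was 6 h in MCF-7 cells across eight concentrations, with DMSO as baseline.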

[9] = biological target: Cellular tumor antigen p53 (Homo sapiens) (UniProt P04637); test: TOX21_p53_BLA_p2_ratio: Tox21 HCT-116 p53 Agonism Beta-lactamase Assay, Ratio, Phase 2 (AID 2283592)
Procedure, shortened: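 Read-out is the blue/green (460/530 nm, 405 nm excitation) ratio after 2 h CCF4-AM loading, fitted as gain versus DMSO. Compounds, pinned at 217-fold dilution from DMSO stocks, stayed 16 h on HCT-116 beta-lactamase reporter cells seeded 5 h earlier.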

[10] = TOX21_p53_BLA_p3_viability: Viability Assessment in the Tox21 HCT-116 p53 Agonism Beta-lactamase Assay, Phase 3 (AID 2283593);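 further: cells exposed to compound for 16 h before reading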
Procedure, shortened: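 Cellular ATP was quantified by CellTiter-Glo luminescence, read after 30 min at room temperature. Beforehand, HCT116 cells (4000/well) received compound 5 h post-seeding, 217-fold diluted from DMSO, then incubated 16 h at 37C.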

[11] = biological target: Cellular tumor antigen p53 (Homo sapiens) (UniProt P04637); test: TOX21_p53_BLA_p3_ratio: Tox21 HCT-116 p53 Agonism Beta-lactamase Assay, Ratio, Phase 3 (AID 2283596)
Procedure, shortened: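 Cells were seeded at 4000/well, rested 5 h at 37C, then dosed with DMSO compound solutions (217-fold dilution) for 16 h. CCF4-AM substrate was loaded for 2 h at room temperature, and the 460/530 nm emission ratio was fitted for gain of signal versus DMSO.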

Measured: AC50

Cellular tumor antigen p53 (Homo sapiens), sequence (P04637 whole entry, looked up): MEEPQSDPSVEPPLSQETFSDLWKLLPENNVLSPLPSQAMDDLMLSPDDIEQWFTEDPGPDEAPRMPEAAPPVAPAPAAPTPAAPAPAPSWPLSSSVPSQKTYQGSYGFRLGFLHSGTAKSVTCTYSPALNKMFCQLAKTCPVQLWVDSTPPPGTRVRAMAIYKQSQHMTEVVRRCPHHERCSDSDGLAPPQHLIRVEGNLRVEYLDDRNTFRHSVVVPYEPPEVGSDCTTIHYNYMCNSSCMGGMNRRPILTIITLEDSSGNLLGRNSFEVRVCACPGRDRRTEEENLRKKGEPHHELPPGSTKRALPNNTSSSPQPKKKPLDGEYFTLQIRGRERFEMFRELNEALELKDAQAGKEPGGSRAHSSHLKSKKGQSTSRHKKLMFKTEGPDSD

CN1C(C)(C)CCCC1(C)C
inactive: [1] | [2] | [3]

O=c1[nH]cnc2ccccc12
inactive: [1] | [4] | [2] | [3] | [5]

CC(=O)N(CC(C)C(=O)O)c1c(I)cc(I)c(N)c1I (centres undefined)
inactive: [1] | [4] | [2] | [5]

OC1OC[C@@H](O)[C@H](O)[C@@H]1O (some centres undefined)
inactive: [1] | [4] | [5]

Nc1c(NC/C=C\COc2cc(CN3CCCCC3)ccn2)c(=O)c1=O
inactive: [1] | [2]

COc1ccccc1OCCNCC(O)COc1cccc2[nH]c3ccccc3c12 (centres undefined)
active: [4] 36.8 µM | [5] 41.9 µM
inactive: [1] | [2] | [3]

CCCNCC(O)COc1ccccc1C(=O)CCc1ccccc1 (centres undefined)
inactive: [1] | [4] | [3]

Cc1onc(-c2ccccc2)c1C(=O)N[C@@H]1C(=O)N2[C@@H]1SC(C)(C)[C@@H]2C(=O)O
inactive: [1] | [4] | [5]

COc1cc2nc(N3CCN(C(=O)C4CCCO4)CC3)nc(N)c2cc1OC (centres undefined)
inactive: [1] | [4] | [2] | [3] | [5]

Cc1cccc(Nc2ccncc2S(=O)(=O)NC(=O)NC(C)C)c1
inactive: [1] | [4] | [3] | [5]

Nc1ccc2c3c(cccc13)-c1ccccc1-2
inactive: [1] | [4] | [3]

Nc1nc2c(ncn2CCC(CO)CO)c(=O)[nH]1
inactive: [1] | [4] | [3]

CCOC(=O)NCCC[Si](OCC)(OCC)OCC
inactive: [1] | [4] | [3]

NS(=O)(=O)c1cc2c(cc1Cl)NC(CSCc1ccccc1)=NS2(=O)=O
inactive: [1] | [2]

c1ccc(COCc2ccccc2)cc1
inactive: [1] | [4] | [2] | [5]

C[C@]12CCC(=O)C=C1CC[C@@H]1[C@@H]2[C@@H](O)C[C@@]2(C)[C@H]1CC[C@]2(O)C(=O)COC(=O)CCC(=O)O
inactive: [1] | [4] | [3] | [5]

O=P(O)(O)C(O)(Cc1cnc2ccccn12)P(=O)(O)O
inactive: [1] | [2]

O=C1NC2CCCCN2C12CCN(CCCN1c3ccccc3CCc3ccc(Cl)cc31)CC2 (centres undefined)
active: [1] 37.5 µM | [4] 43 µM
inactive: [5]

O=C(CCC1CCN(Cc2ccccc2)CC1)c1ccc2c(c1)NCCCC2
inactive: [1] | [4] | [2] | [3] | [5]

CC(C)=CCC/C(C)=C/CC/C(C)=C/CCC(=O)OC/C=C(\C)CCC=C(C)C
inactive: [1] | [4] | [5]

Cn1ccc2cc3c(cc21)CCN3C(=O)Nc1cccnc1
inactive: [1] | [4] | [2] | [5]

CC(C)(C)C(=O)Oc1ccc(S(=O)(=O)Nc2ccccc2C(=O)NCC(=O)O)cc1
inactive: [1] | [4] | [3] | [5]

Cc1ccc(C(C)NC(=O)[C@@H](NC(=O)OC(C)C)C(C)C)cc1 (some centres undefined)
not listed: [9] | [10] | [11]
inactive: all other assays above

CNS(=O)(=O)CCc1ccc2[nH]cc(C3CCN(C)CC3)c2c1
inactive: [1] | [4] | [3] | [5]

CCC(C)(C)C(=O)O
inactive: [1] | [4] | [3] | [5]

NC(=O)c1ccncc1
inactive: [1] | [4] | [2] | [5]

CC(=O)CC(c1ccc([N+](=O)[O-])cc1)c1c(O)c2ccccc2oc1=O (centres undefined)
inactive: [1] | [4] | [2] | [5]

O=C(CN1CCN(Cc2ccc3c(c2)OCO3)CC1)N1c2ccccc2Sc2ccccc21
inactive: [1] | [4] | [2] | [3] | [5]

CCCC(=O)Nc1c(I)cc(I)c(CC(CC)C(=O)O)c1I (centres undefined)
inactive: [9]

COC(=O)C[C@](O)(CCCC(C)(C)O)C(=O)O[C@@H]1C(OC)=CC23CCCN2CCc2cc4c(cc2[C@H]13)OCO4 (some centres undefined)
active: [9] 0.0202 µM | [11] 45.4 nM and 43.1 nM | [4] 0.014 µM | [2] 0.0379 µM
inactive: [9] | [10] | [2] | [3]

OC(CN1CCCCC1)c1cc(-c2ccccc2)on1 (centres undefined)
inactive: [1] | [5]

C[C@@H](CN(C)C)CN1c2ccccc2Sc2ccccc21
inactive: [1] | [2] | [5]

COc1cc2c(cc1O)CCN[C@]21CS[C@@H]2c3c(OC(C)=O)c(C)c4c(c3[C@H](COC1=O)N1[C@@H]2[C@H]2c3c(cc(C)c(OC)c3O)C[C@@H]([C@@H]1O)N2C)OCO4
inactive: [9]
active: [9] 0.00174 µM

O=[N+]([O-])c1ccc(F)c(Cl)c1
inactive: [9] | [10]

O=C1C=CCCC1
inactive: [1] | [2] | [3]

COC(=O)CCCCC(=O)O
inactive: [9] | [10] | [11]

CCOC(=O)CC(C)=O
inactive: [1] | [3]

CC1=C(C/C=C(\C)CCC[C@H](C)CCC[C@H](C)CCCC(C)C)C(=O)c2ccccc2C1=O
inactive: [1] | [5]
